Results from PubChem BioAssay AID485358 (National Center for Advancing Translational Sciences (NCATS), 2010).
About 1,800 (0.53%) of roughly 340,000 compounds were called active.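 How the source made its calls: active means activation over 3 SD above normal in the single-dose calcium agonist read (cut at about 30% in these data); inactive means the rest.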 Shown is part of a subset that was picked to be rich in actives.

Target: D(2) dopamine receptor (Homo sapiens) (UniProt P14416)
Test: HTS Assay for Allosteric Agonists of the Human D2 Dopamine Receptor: Primary Screen for Agonists; further: 0% is about no effect
Conditions: HEK293 T-REx D2 cells, calcium flux agonist mode; at 2 µM; active compounds read high
In short: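 Calcium-flux readout, 1 cycle/sec over 180 s following compound pin transfer, in inducible HEK293 Trex D2 cells (force-coupled); dopamine controls included. Positive calcium responses during this window marked compounds as potential agonists.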

Chain of D(2) dopamine receptor (Homo sapiens) (P14416 whole entry, looked up): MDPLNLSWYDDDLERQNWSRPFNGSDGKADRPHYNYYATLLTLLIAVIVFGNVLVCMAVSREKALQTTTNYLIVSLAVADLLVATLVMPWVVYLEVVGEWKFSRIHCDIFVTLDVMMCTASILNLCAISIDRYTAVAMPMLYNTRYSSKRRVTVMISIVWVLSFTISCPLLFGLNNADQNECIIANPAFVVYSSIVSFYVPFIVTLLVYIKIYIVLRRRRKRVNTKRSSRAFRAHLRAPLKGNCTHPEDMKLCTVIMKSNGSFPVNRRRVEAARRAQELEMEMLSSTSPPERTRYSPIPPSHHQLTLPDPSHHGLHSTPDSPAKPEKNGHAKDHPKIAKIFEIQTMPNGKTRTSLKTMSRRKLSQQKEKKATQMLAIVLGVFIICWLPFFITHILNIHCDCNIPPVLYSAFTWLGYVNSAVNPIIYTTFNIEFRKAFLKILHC

Compound | activation
O=C(CNCc1cccs1)Nc1cc(S(=O)(=O)N2CCCC2)ccc1Cl | 57.6% (active)
Cc1ccc(Cl)cc1NC(=O)CSc1nccn1C | -0.262% (inactive)
CCOC(=O)N1CCN(c2c(NCCN3CCN(c4ccccc4F)CC3)c(=O)c2=O)CC1 | 10.4% (inactive)
Cc1ccccc1Nc1nc(N)nc(CSc2nnc3ccccn23)n1 | 0.185% (inactive)
COc1ccc(CCn2cc3c(c2-c2ccc(Br)cc2)c(=O)n(C)c(=O)n3C)cc1OC | -0.343% (inactive)
CCCCNC(=O)CSc1nc2cc3c(cc2c(=O)n1CCCCCC(=O)NCc1ccc2c(c1)OCO2)OCO3 | 0.322% (inactive)
O=C(NC1CCCCC1)c1ccc2c(=O)n(CC3CCCO3)c(=O)[nH]c2c1 (centres undefined) | 31.5% (active)
COc1cc(OC)c(N(C)C(=O)c2cc3c(=O)oc4ccccc4c3s2)cc1Cl | 0.129% (inactive)
COc1ccccc1-c1ccnc2[nH]n(-c3ccccc3)c(=O)c12 | -0.0633% (inactive)
O=C(C1CCN(Cc2ccc(Cl)cc2)CC1)N1CCN(Cc2ccc3c(c2)OCO3)CC1 | 0.973% (inactive)
O=C(NCC(c1ccco1)S(=O)(=O)c1cccs1)c1ccc(F)cc1 (centres undefined) | 0.728% (inactive)
COc1ccccc1C(=O)Nc1c(C(=O)N(C)Cc2ccccc2)sc2nc(C)c(Cl)c(C)c12 | 0.563% (inactive)
CC1CCN(c2c(NCc3ccc(C(=O)NCc4ccccc4)cc3)c(=O)c2=O)CC1 | -1.43% (inactive)
COc1ccc(Cl)cc1NC(=O)Cn1c(=O)c2ccccc2n2nncc12 | 0.159% (inactive)
Cc1cc(C)c2oc(C(=O)Nc3c(C(=O)Nc4ccccc4)oc4ccccc34)cc(=O)c2c1 | 0.443% (inactive)
CCCN(CCC)CCNC(=O)Cn1cnc2sc(C)c(S(=O)(=O)N3CCC(C)CC3)c2c1=O | 0.0784% (inactive)
COc1ccccc1NC(=O)C(=O)c1cc(C)n(-c2ccccc2F)c1C | -1.58% (inactive)
CCOc1ccc(CNC(=O)c2ccc(CS(=O)c3ccccc3)o2)cc1 (centres undefined) | -0.363% (inactive)
O=S(=O)(c1ccc(OCC(O)CN2CCN(c3ccccc3Cl)CC2)cc1)N1CCOCC1 (centres undefined) | -0.884% (inactive)
O=C(C(c1ccccc1)c1ccccc1)N1CCN(CC(O)COc2ccccc2)CC1 (centres undefined) | -0.117% (inactive)
COc1ccc(N2CCN(Cc3cc(=O)oc4ccc5ccccc5c34)CC2)cc1 | 48.7% (active)
CCOC(=O)c1c(C)[nH]c(C)c1S(=O)(=O)NCC(=O)NCc1cccc(C)c1 | 0.112% (inactive)
OCC1(Cc2ccccc2)CCN(Cc2cc3ccccc3o2)CC1 | 58.8% (active)

Compound | activation
CCC(=O)Nc1cccc(C(=O)OCc2cc(=O)n3nc(CC)sc3n2)c1 | 3.26% (inactive)
CSc1cccc(NC(=O)CN2C(=O)CCc3cc(S(=O)(=O)N4CCCCC4)ccc32)c1 | 1.49% (inactive)
CCCCOc1ccc(CN2C(=O)C(=O)c3cc(Br)cc(C)c32)cc1OC | -0.896% (inactive)
O=S(=O)(c1cc(Cl)ccc1Cl)N1CCN(Cc2ccco2)CC1 | -1.47% (inactive)
COc1cc(NC(=O)c2nc3ccccc3nc2C)cc(OC)c1OC | 0.0893% (inactive)
O=[N+]([O-])c1ccc(N2CCN(CC(O)COc3ccccc3)CC2)cc1 (centres undefined) | -0.607% (inactive)
Nc1c(C(=O)c2cccs2)sc2nsc(SCCN3CCCCC3)c12 | 52.2% (active)
CC(C)c1ccc(OCC(O)Cn2cnc3ccccc32)cc1 (centres undefined) | 1.03% (inactive)
CCOc1cc(/C=C(\C#N)c2nc(-c3cccs3)c(NC(C)=O)s2)ccc1O | 31.5% (active)
COc1ccc(C(=O)N[C@H](C(=O)NCc2ccccc2)C(C)C)cc1 | -0.577% (inactive)
Cc1ccc(Cl)cc1NC(=O)/C(C#N)=C\c1cn(Cc2ccc(F)cc2)c2ccccc12 | 0.348% (inactive)
CC(=O)N1CCCc2cc(S(=O)(=O)Nc3ccc(Cl)cc3F)ccc21 | 0.983% (inactive)
CCOC(=O)C(Cc1ccccc1)NC(=O)CCc1c(C)nc2c(c(C)nn2-c2ccc(C)c(C)c2)c1C (centres undefined) | 3.29% (inactive)
O=C(NCc1ccccc1)C1CCN(S(=O)(=O)c2ccc3[nH]c(=O)ccc3c2)CC1 | -1.06% (inactive)
CCn1cc(C(=O)NCc2ccc3c(c2)OCO3)c2cc(OC)c(OC)cc2c1=O | -0.995% (inactive)
Cc1ccccc1OCC(O)CN1CCN(c2ccccn2)CC1 (centres undefined) | 64.7% (active)
CCOc1ccc(N(Cc2ccccc2)C(=O)c2nc(S(C)(=O)=O)ncc2Cl)cc1 | 10% (inactive)
COc1cccc(CNC(=O)C2CCCN(c3ncnc4c3nc3n4CCCCC3)C2)c1 (centres undefined) | -0.0991% (inactive)
COc1cc(OC)c2ccc(=O)oc2c1C(CCN1CCN(c2ccccc2)CC1)c1ccc2c(c1)OCO2 (centres undefined) | 78.4% (active)
Cc1ccccc1CNC(=O)C1CCCN(S(=O)(=O)N(C)c2ccc(F)cc2)C1 (centres undefined) | -0.556% (inactive)
CCN1CCN(c2ncc3c(n2)CC(c2ccccc2O)CC3=O)CC1 (centres undefined) | -0.199% (inactive)
O=C(Oc1cccc(O)c1)C1CCCCC1 | 0.57% (inactive)
CC(C)c1ccc(C2CC(=O)N3CN(C4CCCCC4)CSC3=C2C#N)cc1 (centres undefined) | 0.111% (inactive)

Compound | activation
Cn1c(=O)c2sccc2n2c(CCC(=O)NCc3ccccc3Cl)nnc12 | -0.258% (inactive)
CCOC(=O)c1c(NC(C)=O)c2c3c(sc2n1Cc1c(C)cc(C)cc1C)CCCC3 | 0.0213% (inactive)
O=C(c1ccc2ccccc2n1)N1CCN(c2ccccc2Cl)CC1 | 1.21% (inactive)
CC(C)CCN1CCN(Cc2ccc(C(F)(F)F)cc2)CC1CCO (centres undefined) | -0.55% (inactive)
CCCCCn1c(=O)[nH]c2cc(C(=O)NCCCN3CCCCC3C)ccc2c1=O (centres undefined) | 1.64% (inactive)
COc1ccc(CN2CC(C(=O)NCCN3CCN(c4ccccc4F)CC3)CC2=O)cc1 (centres undefined) | 0.792% (inactive)
CC(C)(C)OC(=O)NCCCCCC(=O)N/N=C/c1coc2ccccc2c1=O | 0% (inactive)
Cc1ccc(C)c(N2CCN(Cc3nnc(-c4ccccc4)o3)CC2)c1 | 0.463% (inactive)
CCN1CCCC1CNC(=O)c1cc2c(=O)n(C)c3ccccc3c2n1C (centres undefined) | 1.59% (inactive)
CC(=O)Nc1ccc(OCC(O)CN2CCN(c3ccccc3Cl)CC2)cc1 (centres undefined) | 71.6% (active)
CN1C(=O)c2[nH]nc(-c3ccc(F)cc3)c2C1c1ccccn1 (centres undefined) | 1.23% (inactive)
Cn1c(C(=O)NCCCN2CCN(c3cccc(Cl)c3)CC2)cc2c(=O)n(C)c3ccccc3c21 | 60.1% (active)
O=C(CN1CCN(S(=O)(=O)c2cc(Cl)ccc2Cl)CC1)c1ccc(O)c(O)c1 | 57.8% (active)
Cc1cccc(-c2nnc(SCC(=O)N3CCCc4ccccc43)o2)c1 | -1.45% (inactive)
COc1ccc(OCCCn2cccc2/C=C2/C(=N)N3OC(C)=CC3=NC2=O)cc1 | -1.02% (inactive)
O=C(CCN1CCN(C/C=C/c2ccccc2)CC1)Nc1ccccc1Cl | 76% (active)
CCn1cc(C(=O)N2CCN(C3CCCCC3)CC2)c2cc(OC)c(OC)cc2c1=O | 0.186% (inactive)
CCc1ccc2oc(-c3ccc(C)c(NC(=O)/C=C/c4ccco4)c3)nc2c1 | 0.62% (inactive)
COc1cccc(CNC(=O)c2cc(=O)[nH]c3ccc(S(=O)(=O)N4CCCCC4)cc23)c1 | 0.436% (inactive)
Cc1nc2c(c(=O)n1Cc1ccco1)c1nc3ccccc3nc1n2Cc1ccccc1 | -0.619% (inactive)
CC(C)c1csc(CN2CCC(CO)(Cc3ccccc3)CC2)n1 | 0.222% (inactive)
CCc1ccc2oc(-c3ccc(NC(=O)c4cc5ccccc5o4)cc3)nc2c1 | 0.271% (inactive)
CCCc1nc2c(c(=O)c3ccccc3n2C)c(=O)n1C1CCCCCC1 | 38.8% (active)

Compound | activation
COc1cc(OC)c(NC(=O)c2cc(S(=O)(=O)N3CCCC3)cn2C)cc1Cl | 2.37% (inactive)
COc1ccc(CCNC(=O)c2cc3cccc4c3n2CC(C)S4)c(OC)c1OC (centres undefined) | -0.932% (inactive)
O=C(NCc1ccccc1Cl)c1ccc2c(=O)n(CC3CCCO3)c(=S)[nH]c2c1 (centres undefined) | -2.85% (inactive)
COc1cccc(CNc2nccn(-c3ccc(OC)c(OC)c3)c2=O)c1 | 0.433% (inactive)
Cc1cccn2c(=O)c(/C=C(\C#N)C(N)=O)c(N3CCCCCC3)nc12 | -0.181% (inactive)
Cc1cc(C)n2nc(C(=O)Oc3ccc4c(c3)OCO4)nc2n1 | -0.808% (inactive)
COc1cc(NS(=O)(=O)c2ccc3c(c2)OCC(C(=O)N2CCCC2)O3)cc(OC)c1 (centres undefined) | 0.531% (inactive)
OC(COCC1COc2ccccc2O1)CN1CCN(c2ccc(F)cc2)CC1 (centres undefined) | 8.89% (inactive)
CC(C)CCN1CCN(Cc2cn[nH]c2C2CCCCC2)CC1CCO (centres undefined) | 71.9% (active)
Cc1onc(C(=O)NN)c1-c1csc(COc2ccccc2)n1 | -1.45% (inactive)
CCN(CC)c1ccc(NC(=O)Cn2nc3c(cc2=O)CCCC3)c(C)c1 | -1.68% (inactive)
CC1(c2ccc(Cl)cc2)NC(=O)N(CC(=O)c2ccc3c(c2)OCO3)C1=O (centres undefined) | 6.26% (inactive)
O=C(c1cccs1)N1CCN(Cc2ccc3c(c2)OCO3)CC1 | 84.2% (active)
CCOC(=O)c1nnn2c3ccccc3c(=O)n(C)c12 | 0.451% (inactive)
CC1=CC2=NC(=O)/C(=C/c3coc4ccccc4c3=O)C(=N)N2O1 | 49.9% (active)
Cc1cccc(-n2c(=O)c3c(c4cc(C)ccc4n3C)n(CC(=O)Nc3ccccc3Cl)c2=O)c1 | 0.838% (inactive)
CCC(=O)Nc1ccc2c(c1)nc(CCN1CCN(c3ccccn3)CC1)n2C | 78.2% (active)
O=C(c1ccco1)N1CCN(CCOc2ccccc2)CC1 | 74.5% (active)
COc1ccccc1CNc1ccc(-c2nc(-c3ccccc3C)no2)cc1[N+](=O)[O-] | 2.39% (inactive)
COc1cc2[nH]c(=S)n(CCN3CCCCC3C)c(=O)c2cc1OC (centres undefined) | 1.14% (inactive)
